CHRM1 agonist = human M1 muscarinic receptor agonists, primary screen, Fluo-8 calcium fluorescence, CHO-K1 cells, HTS | CHO-K1 hM1, agonist mode; 0% DMSO, 100% acetylcholine EC100 | activation, % at 3 µM | 360,000 tested, 0.33% active | AID 588814, 2011;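 active means activation above the run's mean compound activation plus 3 SD, cut at about 16% in these data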;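 further: peak over basal fluorescence ratio within a 140 s kinetic read after compound addition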
Target sequence (P11229 whole entry, looked up): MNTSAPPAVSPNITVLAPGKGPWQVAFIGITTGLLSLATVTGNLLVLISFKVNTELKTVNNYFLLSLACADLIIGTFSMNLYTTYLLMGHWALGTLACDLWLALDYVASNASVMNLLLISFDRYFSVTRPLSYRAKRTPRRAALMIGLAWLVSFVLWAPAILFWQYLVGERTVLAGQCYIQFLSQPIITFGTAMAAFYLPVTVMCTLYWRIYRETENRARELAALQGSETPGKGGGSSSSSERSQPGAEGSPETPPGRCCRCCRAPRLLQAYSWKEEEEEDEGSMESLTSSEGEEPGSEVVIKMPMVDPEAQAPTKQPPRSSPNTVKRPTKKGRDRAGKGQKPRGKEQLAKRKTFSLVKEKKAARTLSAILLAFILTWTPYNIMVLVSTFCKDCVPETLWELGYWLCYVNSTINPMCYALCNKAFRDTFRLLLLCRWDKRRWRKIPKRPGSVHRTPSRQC
CHO-K1 Ca ag = counter-screen for M1 agonists: effect in parental CHO-K1 cells | Fluo-8 calcium fluorescence; scaled to maximal ATP response, vehicle zero | activation, % at 3 µM | 360,000 tested, 0.48% active | AID 602248, 2012; in the data active means activation above about 15%;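 further: untransfected CHO-K1 host cells lacking M1 receptor as counterscreen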
CHO-K1 Ca PAM = nonselective calcium activators in parental CHO-K1 cells, primary screen, counter-screen for M1 PAM project, cell-based, Fluo-8 calcium fluorescence, full deck, 1536-well. ATP EC20; 0% at ATP EC20, 100% at ATP max. activation, % at 3 µM. 360,000 tested, 0.02% active. AID 602247, 2012;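 active means activation above the run cutoff, the mean activation of all test compounds plus 3 SD, cut at about 40% in these data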;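 further: peak over basal fluorescence ratio in a 140 s read after ATP addition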
M1 antag = human M1 muscarinic receptor antagonists, primary screen, CHO-K1 cells, Fluo-8 calcium fluorescence, 1536-well; inhibition, % at 3 µM; AID 588852, 2011; 360,000 tested, 1.3% active; CHO-K1 hM1, ACh EC80 antagonist; Muscarinic acetylcholine receptor M1 (Homo sapiens), P11229;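 active means percent inhibition above its own plate's cutoff, namely the mean of that plate's compound wells plus 3 SD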;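 further: peak over basal fluorescence ratio during 140 s after agonist addition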
CHRM1 PAM = human M1 muscarinic receptor positive allosteric modulators, primary screen, CHO-K1 cells, Fluo-8 calcium fluorescence, 1536-well; CHO-K1 hM1, ACh EC20; 0% = ACh EC20, 100% = maximal ACh; 360,000 tested, 0.088% active; Muscarinic acetylcholine receptor M1 (Homo sapiens), P11229; activation, % at 3 µM; in the data active means activation above about 19%, passing the limit was not always enough
CHO-K1 Ca antag = nonselective inhibitor or artifact in parental CHO-K1 cells. inhibition, % at 3 µM. 360,000 tested, 0.6% active. ATP-induced calcium, Fluo-8 fluorescence;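 active means inhibition above a per-plate cutoff, the plate's mean sample inhibition plus 3 SD, cut at about 24% in these data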
Numbers stand for hits. Hits are enriched below; roughly 2.4% of the tested compounds scored in any of these assays.

`O=C(C[C@H]1C/C=C\C[C@@H](Cc2ccc(F)cc2)C(=O)OC[C@@H]2CCCN2C1=O)NCCO` gave CHRM1 agonist inactive, CHO-K1 Ca ag inactive, CHO-K1 Ca PAM inactive, M1 antag inactive, CHRM1 PAM inactive and CHO-K1 Ca antag inactive.
`O=C(NCCCN1CCCC1)c1[nH]c(C(F)(F)F)nc1-c1ccccc1` gave CHRM1 agonist inactive, CHO-K1 Ca ag inactive, CHO-K1 Ca PAM inactive, M1 antag inactive, CHRM1 PAM inactive and CHO-K1 Ca antag inactive.
CCc1nc2ccc(C(=O)Nc3ccc(NC(C)=O)cc3)cn2c1N(CCC(C)C)CCN(C)C was read as CHRM1 agonist inactive, CHO-K1 Ca ag inactive, CHO-K1 Ca PAM inactive, M1 antag inactive, CHRM1 PAM inactive and CHO-K1 Ca antag inactive.
Screening COc1ccccc1-c1nc(-c2ccc(C)nc2OC)no1 returned CHRM1 agonist inactive, CHO-K1 Ca ag inactive, CHO-K1 Ca PAM inactive, M1 antag inactive, CHRM1 PAM inactive and CHO-K1 Ca antag 26.
Screening Cc1ccc(-c2nc(CS(=O)(=O)CC(=O)NCCN3CCCC3)c(C)o2)cc1 returned CHRM1 agonist inactive, CHO-K1 Ca ag inactive, CHO-K1 Ca PAM inactive, M1 antag inactive, CHRM1 PAM inactive and CHO-K1 Ca antag inactive.
`O=C(c1cc(C2CCCCN2C(=O)CCCc2ccccc2)on1)N1CCOCC1` (stereo not drawn) gave CHRM1 agonist inactive, CHO-K1 Ca ag inactive, CHO-K1 Ca PAM inactive, M1 antag inactive, CHRM1 PAM inactive and CHO-K1 Ca antag inactive.
Screening Cc1cc(C)nc(/N=C(\N)Nc2ccc(C(C)C)cc2)n1 returned CHRM1 agonist inactive, CHO-K1 Ca ag 16.1, CHO-K1 Ca PAM inactive, M1 antag inactive, CHRM1 PAM inactive and CHO-K1 Ca antag inactive.
For CC(C)CC1=NN2C(=N)/C(=C\c3coc4ccccc4c3=O)C(=O)N=C2S1 the results were CHRM1 agonist 125, CHO-K1 Ca ag 100, CHO-K1 Ca PAM inactive, M1 antag 45, CHRM1 PAM inactive and CHO-K1 Ca antag 45.
Screening CN(C(=O)CCCN1CCCC1=O)C1CCCN(Cc2ccccc2F)C1 (stereo not drawn) returned CHRM1 agonist inactive, CHO-K1 Ca ag inactive, CHO-K1 Ca PAM inactive, M1 antag 81, CHRM1 PAM inactive and CHO-K1 Ca antag inactive.
Cc1occc1C(=O)N/N=C/C1=C(N2CCOCC2)C(=C/c2ccc(Cl)cc2Cl)/CC1 was read as CHRM1 agonist inactive, CHO-K1 Ca ag inactive, CHO-K1 Ca PAM inactive, M1 antag inactive, CHRM1 PAM inactive and CHO-K1 Ca antag inactive.
`CCN(CC(=O)Nc1ccc(NC(C)=O)cc1)C(=O)c1cn(-c2ccccc2)nc1-c1cccs1` gave CHRM1 agonist inactive, CHO-K1 Ca ag inactive, CHO-K1 Ca PAM inactive, M1 antag inactive, CHRM1 PAM inactive and CHO-K1 Ca antag inactive.
For CCCCn1c(N)c(N(CC(C)C)C(=O)COC(=O)Cc2cccc(OC)c2)c(=O)[nH]c1=O the results were CHRM1 agonist inactive, CHO-K1 Ca ag inactive, CHO-K1 Ca PAM inactive, M1 antag inactive, CHRM1 PAM inactive and CHO-K1 Ca antag inactive.
For CN(CCc1cn[nH]c1)Cc1nc(C(c2ccccc2)c2ccccc2)no1 the results were CHRM1 agonist inactive, CHO-K1 Ca ag inactive, CHO-K1 Ca PAM inactive, M1 antag inactive, CHRM1 PAM inactive and CHO-K1 Ca antag inactive.
For CC(OC(=O)CC1CC2CCC1C2)C(=O)Nc1ccc(N2CCOCC2)cc1 (stereo not drawn) the results were CHRM1 agonist inactive, CHO-K1 Ca ag inactive, CHO-K1 Ca PAM inactive, M1 antag inactive, CHRM1 PAM inactive and CHO-K1 Ca antag inactive.
For CCC(CC)CN1CCC(CN2C(=S)NC[C@@H]2CC(C)C)CC1 the results were CHRM1 agonist inactive, CHO-K1 Ca ag inactive, CHO-K1 Ca PAM inactive, M1 antag inactive, CHRM1 PAM inactive and CHO-K1 Ca antag inactive.
`CN(Cc1ccc(OC(F)F)cc1)C(=O)c1cccc(S(=O)(=O)N2CCN(c3ccccc3)CC2)c1` gave CHRM1 agonist inactive, CHO-K1 Ca ag inactive, CHO-K1 Ca PAM inactive, M1 antag 46.4, CHRM1 PAM inactive and CHO-K1 Ca antag inactive.
Screening CC1(c2nnnn2Cc2ccccc2)CCC(=O)N1Cc1cccc(C(F)(F)F)c1 (stereo not drawn) returned CHO-K1 Ca ag inactive, CHO-K1 Ca PAM inactive and CHO-K1 Ca antag inactive.
Screening COc1ccc(NS(=O)(=O)c2ccc(N3CCCC3)c(N)c2)cc1 returned CHRM1 agonist inactive, CHO-K1 Ca ag inactive, CHO-K1 Ca PAM inactive, M1 antag 40.0, CHRM1 PAM inactive and CHO-K1 Ca antag inactive.
Screening CN[C@H]1C[C@H]2c3cc(-c4ccccc4)ccc3CCN2C(=O)[C@H]1[C@H](C)O returned CHRM1 agonist inactive, CHO-K1 Ca ag inactive, CHO-K1 Ca PAM inactive, M1 antag inactive, CHRM1 PAM inactive and CHO-K1 Ca antag inactive.
Screening CCCCCCNc1c([N+](=O)[O-])c(=O)sc2ccccc12 returned CHRM1 agonist inactive, CHO-K1 Ca ag inactive, CHO-K1 Ca PAM inactive, M1 antag 42.1, CHRM1 PAM inactive and CHO-K1 Ca antag inactive.
`CC(=O)c1ccc(NC(=S)NC(NC(=O)c2ccco2)C(Cl)(Cl)Cl)cc1` (stereo not drawn) gave CHRM1 agonist 17, CHO-K1 Ca ag inactive, CHO-K1 Ca PAM inactive, M1 antag inactive, CHRM1 PAM inactive and CHO-K1 Ca antag inactive.
For CCN(CC)S(=O)(=O)c1cccc(NC(=O)COC(=O)c2ccc(Br)o2)c1 the results were CHRM1 agonist inactive, CHO-K1 Ca ag 25.3, CHO-K1 Ca PAM inactive, M1 antag inactive, CHRM1 PAM inactive and CHO-K1 Ca antag inactive.
`Cn1c(=O)c2c(nc(SCC(=O)N3c4ccccc4CCc4ccccc43)n2C)n(C)c1=O` gave CHRM1 agonist inactive, CHO-K1 Ca ag inactive, CHO-K1 Ca PAM inactive, M1 antag inactive, CHRM1 PAM inactive and CHO-K1 Ca antag inactive.
`COc1cccc(CN2CCCN(S(=O)(=O)c3ccc(Br)cc3)CC2)c1` gave CHRM1 agonist inactive, CHO-K1 Ca ag inactive, CHO-K1 Ca PAM inactive, M1 antag 37.3, CHRM1 PAM inactive and CHO-K1 Ca antag inactive.
Screening CNC(=O)Nc1ccc2snnc2c1 returned CHRM1 agonist inactive, CHO-K1 Ca ag inactive, CHO-K1 Ca PAM inactive, M1 antag inactive, CHRM1 PAM inactive and CHO-K1 Ca antag 26.
Screening CCOC(=O)Nc1ccc2c(c1)N(C(=O)CCN1CCOCC1)c1ccccc1S2=O (stereo not drawn) returned CHRM1 agonist inactive, CHO-K1 Ca ag inactive, CHO-K1 Ca PAM inactive, M1 antag 78, CHRM1 PAM inactive and CHO-K1 Ca antag inactive.
For C(=N\N1CCN(C(c2ccccc2)c2ccccc2)CC1)/c1ccc2c(c1)OCO2 the results were CHRM1 agonist inactive, CHO-K1 Ca ag inactive, CHO-K1 Ca PAM inactive, M1 antag inactive, CHRM1 PAM inactive and CHO-K1 Ca antag 23.9.
CCOC(=O)N1CCC(NC(=O)c2cc(S(=O)(=O)N3CCCC3)cn2C)CC1 was read as CHRM1 agonist inactive, CHO-K1 Ca ag inactive, CHO-K1 Ca PAM inactive, M1 antag inactive, CHRM1 PAM inactive and CHO-K1 Ca antag 25.9.

Assay outcomes: PubChem BioAssay, The Scripps Research Institute Molecular Screening Center
